These results are taken from PubChem BioAssay (NCI).

Values joined by “and” are separate entries in the source; they are usually repeats but may differ in a detail not shown here. Identical values can stand only once. Compounds without any hit were thinned out: in the full panel of roughly 79,000, 15% have a hit. Some compounds were tested as several samples or in several runs, with calls that do not always agree. Active and inactive are the calls of the source. No stated cut-off is given here; in the data, active means growth inhibition above about 70%; inactive means the rest.

Assay [1] in a line: NCI Yeast Anticancer Drug Screen. Data for the rad50 strain (AID 155).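 Further: 0% = growth of vehicle-only cultures of the same strain.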 To be noted: S. cerevisiae rad50 strain growth inhibition; at 50.0 µM; stronger effect = higher value. In a few lines: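 Compounds were tested on a yeast strain with an engineered DNA damage repair alteration; the reported value is growth inhibition normalised to vehicle treatment.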
Assay [2] is described as follows: NCI Yeast Anticancer Drug Screen. Data for the mec2-1 strain (AID 157). To be noted: S. cerevisiae mec2-1 strain, at 50.0 µM, stronger effect = higher value. Summed up: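 Readout is yeast growth inhibition, normalised to vehicle-treated controls, in the mec2-1 strain exposed to compound.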
A short description of assay [3]: NCI Yeast Anticancer Drug Screen. Data for the sgs1 mgt1 strain (AID 161).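 Further: 0% = growth of cultures given vehicle only.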 To be noted: S. cerevisiae sgs1 mgt1 strain, at 50.0 µM, stronger effect = higher value. Summed up:
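Percent growth inhibition was derived by comparing compound-exposed mutant yeast with vehicle-exposed cultures. The strain carries alterations in DNA damage repair.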

Assay [4] can be described thus: NCI Yeast Anticancer Drug Screen. Data for the cln2 rad14 strain (AID 165).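 Further: 0% = growth equal to vehicle treated cultures.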 The note with it: S. cerevisiae cln2 rad14 strain, at 50.0 µM, stronger effect = higher value. Summed up: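 Relative to vehicle controls, growth inhibition of compound-treated cln2 rad14 yeast was recorded.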
The nature of assay [5]: NCI Yeast Anticancer Drug Screen. Data for the bub3 strain (AID 167). The note with it: S. cerevisiae bub3 mutant strain, at 50.0 µM, stronger effect = higher value. In a few lines: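 Growth of a checkpoint-deficient yeast mutant is measured after compound exposure. Values represent inhibition relative to vehicle.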
Assay [6] is described as follows: NCI Yeast Anticancer Drug Screen. Data for the mlh1 rad18 strain (AID 175). To be noted: S. cerevisiae mlh1 rad18 strain growth inhibition; at 50.0 µM; stronger effect = higher value. In a few lines: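 Test agents were incubated with a yeast strain of defined genotype (DNA damage repair defect). Inhibition of growth was derived by comparison with vehicle-exposed cultures.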

For `Nc1ccc(O)c2c1C(=O)c1c(O)ccc(N)c1C2=O`, the growth inhibition in assay [1] is 59.8% (inactive) and 13.4% (inactive); in assay [2], 11.4% (inactive) and -13.4% (inactive); in assay [3] it was 16.4% (inactive) and -0.55% (inactive); in assay [4], -16.1% (inactive) and -0.65% (inactive); in assay [5], 43.2% (inactive) and 8.25% (inactive); in assay [6], 42.1% (inactive) and 11.8% (inactive).

Regarding `CSCCC(NC(=O)COc1ccc(Cl)cc1Cl)C(=O)O` (stereo not given), the growth inhibition in assay [1] is -21.3% (inactive) and 16.8% (inactive); in assay [2] it was -35.6% (inactive) and 60% (inactive); in assay [3], -44.5% (inactive) and 34.2% (inactive); in assay [4], 6.2% (inactive) and 7.2% (inactive); in assay [5], -23.4% (inactive) and 30.6% (inactive); in assay [6], -33.3% (inactive) and 52.7% (inactive).

Take `CC(Br)C(=O)NC(Cc1ccccc1)C(=O)O` (stereo not given): the growth inhibition in assay [1] is 2.65% (inactive) and -4.15% (inactive) and -18.5% (inactive); in assay [2], -18.9% (inactive) and 0.65% (inactive) and -20.2% (inactive); in assay [3], -11.8% (inactive) and 3% (inactive); in assay [4] it was 16.8% (inactive) and -25.6% (inactive); in assay [5] it was -17.5% (inactive) and 8.15% (inactive); in assay [6] it was 25.4% (inactive) and 5.95% (inactive) and -9.85% (inactive).

As to `CC(=O)Nc1ccc(-c2ccc(NC(C)=O)cc2)cc1`, the growth inhibition in assay [1] was -24.2% (inactive) and -15.2% (inactive); in assay [2], -41.9% (inactive) and -24.6% (inactive); in assay [3], -26.9% (inactive) and -0.95% (inactive); in assay [4] it was -182% (inactive) and -42.9% (inactive); in assay [5], -24.4% (inactive) and -1.45% (inactive); in assay [6] it was -10.1% (inactive) and -21.2% (inactive).

For the compound `O=C(O)CSc1nc2ccccc2s1`, the growth inhibition in assay [1] is -8.8% (inactive) and -6.9% (inactive); in assay [2], 1.7% (inactive) and -9.8% (inactive); in assay [3] it was -0.85% (inactive) and -11.6% (inactive); in assay [4], -28.8% (inactive) and -12% (inactive); in assay [5] it was 9.45% (inactive) and -33.6% (inactive); in assay [6] it was -12.7% (inactive) and -48% (inactive).

Turning to `CC(C)C1C=C2CCC3C(C)(C(=O)O)CCCC3(C)C2CC1` (stereo not given), the growth inhibition is 79.6% (active) and 46.2% (inactive) in assay [1]; 68.2% (inactive) and 58.1% (inactive) in assay [2]; 22.8% (inactive) and 48% (inactive) in assay [3]; 73.7% (active) and 65.3% (inactive) in assay [4]; 65.2% (inactive) and 44.9% (inactive) in assay [5]; 81.7% (active) and 49.9% (inactive) in assay [6].

For the compound `CCCCCCCCCCCCc1ccccc1`, the growth inhibition is 2.15% (inactive) and 17.9% (inactive) in assay [1]; 4.1% (inactive) and 11.4% (inactive) in assay [2]; -4.15% (inactive) and 2.6% (inactive) in assay [3]; 5.25% (inactive) and -55.8% (inactive) in assay [4]; 18.2% (inactive) and -19.8% (inactive) in assay [5]; 16.1% (inactive) and -0.6% (inactive) in assay [6].

On to `O=c1c([N+](=O)[O-])c[nH]c2cc(Cl)ccc12`, for which the growth inhibition in assay [1] is -38.3% (inactive) and 6.4% (inactive); in assay [2], 2.25% (inactive) and -2.2% (inactive); in assay [3], -19.2% (inactive) and 8.3% (inactive); in assay [4], 0.25% (inactive) and 35.5% (inactive); in assay [5] it was -6% (inactive) and 11.6% (inactive); in assay [6] it was -33.7% (inactive) and 15.8% (inactive).

Turning to `Nc1nc2nccnc2c(=O)[nH]1`, the growth inhibition in assay [1] was -10.2% (inactive) and 6.15% (inactive); in assay [2], 47% (inactive) and -1.65% (inactive); in assay [3] it was 1.55% (inactive) and -5.7% (inactive); in assay [4], -18.6% (inactive) and -0.35% (inactive); in assay [5], -24.9% (inactive) and 1.45% (inactive); in assay [6] it was -15.2% (inactive) and -0.8% (inactive).

For `Cc1ccc(S(=O)(=O)N2CCCCCC2)cc1`, the growth inhibition in assay [1] was 10.8% (inactive) and -9.2% (inactive); in assay [2] it was 15.8% (inactive) and -2.65% (inactive); in assay [3], -13.7% (inactive) and -5.75% (inactive); in assay [4] it was 1.6% (inactive) and -7.75% (inactive); in assay [5] it was -6.7% (inactive) and -2.85% (inactive); in assay [6], -10.6% (inactive) and -0.45% (inactive).

For `O=C(O)CN(CCO)CCO`, the growth inhibition in assay [1] was -17.9% (inactive) and -21.6% (inactive); in assay [2], 7.65% (inactive) and -16.6% (inactive); in assay [3], 21.4% (inactive) and 12.2% (inactive); in assay [4], -29.1% (inactive) and 1.45% (inactive); in assay [5], -27.9% (inactive) and -16.8% (inactive); in assay [6], -18% (inactive) and 10.1% (inactive).

Turning to `CCOC(=O)C1CN(C)CC(c2ccccc2)C1=O` (stereo not given), the growth inhibition in assay [1] is 12.3% (inactive) and -8.7% (inactive); in assay [2], 14.9% (inactive) and 1% (inactive); in assay [3], 16.1% (inactive) and -3.5% (inactive); in assay [4], -10.4% (inactive) and -25.1% (inactive); in assay [5], 9.25% (inactive) and -4.45% (inactive); in assay [6], 11.1% (inactive) and 5.6% (inactive).

Consider `COC1OC(COC(=O)c2ccccc2)C(OC(=O)c2ccccc2)C1OC(=O)c1ccccc1` (stereo not given), for which the growth inhibition in assay [1] was -15.4% (inactive) and 7.8% (inactive); in assay [2] it was -2.5% (inactive) and -10.2% (inactive); in assay [3] it was -3.65% (inactive) and -3.95% (inactive); in assay [4] it was -28.1% (inactive) and -21.9% (inactive); in assay [5] it was 15.9% (inactive) and -0.85% (inactive); in assay [6], 9% (inactive) and 4.6% (inactive).

`O=C(NC(=O)c1cn(C2OC(CO)C(O)C2O)c(=O)[nH]c1=O)OCc1ccccc1` (stereo not given): the growth inhibition was -3.55% (inactive) and -14.8% (inactive) in assay [1]; -4.8% (inactive) and 23.7% (inactive) in assay [2]; -25.6% (inactive) and -8.85% (inactive) in assay [3]; 11.1% (inactive) and 20.3% (inactive) in assay [4]; -19.6% (inactive) and -17.8% (inactive) in assay [5]; -19.6% (inactive) and 0.55% (inactive) in assay [6].

Consider `NC(=O)N/N=C/C=C/c1ccccc1`, for which the growth inhibition in assay [1] is 18.4% (inactive) and -1.3% (inactive); in assay [2], 12.7% (inactive) and 3.1% (inactive); in assay [3], 6.85% (inactive) and -6.75% (inactive); in assay [4], 7.55% (inactive) and -20.4% (inactive); in assay [5], -0.4% (inactive) and -14.1% (inactive); in assay [6] it was 5.05% (inactive) and 6.95% (inactive).

For `Nc1cccc2cc(S(=O)(=O)O)ccc12`, the growth inhibition in assay [1] was 10.6% (inactive) and -6.9% (inactive); in assay [2] it was 22.9% (inactive) and -9.85% (inactive); in assay [3] it was -24.9% (inactive) and -1.25% (inactive); in assay [4], -2.75% (inactive) and -50.2% (inactive); in assay [5], -1.65% (inactive) and -11.9% (inactive); in assay [6] it was -5.5% (inactive) and -35.7% (inactive).

Turning to `C/C(=N\NS(C)(=O)=O)C(C)(C)C`, the growth inhibition was -5.05% (inactive) and 16.1% (inactive) in assay [1]; -0.2% (inactive) and 11.1% (inactive) in assay [2]; 2.35% (inactive) and 21.3% (inactive) in assay [3]; -5.35% (inactive) and 6.5% (inactive) in assay [4]; -35.5% (inactive) and -20.8% (inactive) in assay [5]; -13% (inactive) and 17.8% (inactive) in assay [6].

Regarding `O=C(NCc1ccccc1)C1C(=O)C(=O)N(Cc2ccccc2)C1=O` (stereo not given), the growth inhibition in assay [1] is -29.4% (inactive) and 4.55% (inactive); in assay [2], -22.6% (inactive) and 0.8% (inactive); in assay [3], -12.2% (inactive) and -8.45% (inactive); in assay [4] it was 2% (inactive) and 14% (inactive); in assay [5], -8.8% (inactive) and -3.45% (inactive); in assay [6], -36% (inactive) and 2.6% (inactive).

As to `O=C(O)C1(O)C[C@@H](O)C(O)[C@H](O)C1` (stereo not given in full), the growth inhibition is 4.9% (inactive) and -19.3% (inactive) in assay [1]; 0.15% (inactive) and -14.2% (inactive) in assay [2]; -3.65% (inactive) and -30.1% (inactive) in assay [3]; 21.2% (inactive) and 23.8% (inactive) in assay [4]; -4.65% (inactive) and -2.35% (inactive) in assay [5]; 3.6% (inactive) and -2.65% (inactive) in assay [6].

For `NC(=O)c1nnn(Cc2ccccc2)c1N`, the growth inhibition in assay [1] is 5.55% (inactive) and 31.2% (inactive); in assay [2], 5.6% (inactive) and -1.5% (inactive); in assay [3], -3.05% (inactive) and -4.65% (inactive); in assay [4], -4.65% (inactive) and -1.95% (inactive); in assay [5] it was 6.9% (inactive) and -5.2% (inactive); in assay [6], 9.6% (inactive) and 3.3% (inactive).
